# Reference: PubChem BioAssay AID504411 (The Scripps Research Institute Molecular Screening Center, 2011)
# The whole screen tested about 340,000 compounds, of which about 200 (0.059%) were called active. Many of the other results were omitted from the sample, so actives are more common in it than they were. Values without a mark were called inactive. Cut-off read from the data, not from the text of the source: active = inhibition above about 34%; inactive = the rest.
# Molecular target: Diacylglycerol lipase-beta (Homo sapiens) (UniProt Q8NCG7)
# Assay: inhibition of human DAGLB hydrolase activity – biochemical, fluorescence, HTS, primary screen (AID 504411);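 note: 0% = enzyme with vehicle and 100% = wells lacking enzyme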
# Settings: HEK293T DAGLB membrane lysate, EnzChek fluorogenic substrate; at 5.17 µM; stronger effect = higher value
# Sequence of Diacylglycerol lipase-beta (Homo sapiens) (Q8NCG7 whole entry, looked up): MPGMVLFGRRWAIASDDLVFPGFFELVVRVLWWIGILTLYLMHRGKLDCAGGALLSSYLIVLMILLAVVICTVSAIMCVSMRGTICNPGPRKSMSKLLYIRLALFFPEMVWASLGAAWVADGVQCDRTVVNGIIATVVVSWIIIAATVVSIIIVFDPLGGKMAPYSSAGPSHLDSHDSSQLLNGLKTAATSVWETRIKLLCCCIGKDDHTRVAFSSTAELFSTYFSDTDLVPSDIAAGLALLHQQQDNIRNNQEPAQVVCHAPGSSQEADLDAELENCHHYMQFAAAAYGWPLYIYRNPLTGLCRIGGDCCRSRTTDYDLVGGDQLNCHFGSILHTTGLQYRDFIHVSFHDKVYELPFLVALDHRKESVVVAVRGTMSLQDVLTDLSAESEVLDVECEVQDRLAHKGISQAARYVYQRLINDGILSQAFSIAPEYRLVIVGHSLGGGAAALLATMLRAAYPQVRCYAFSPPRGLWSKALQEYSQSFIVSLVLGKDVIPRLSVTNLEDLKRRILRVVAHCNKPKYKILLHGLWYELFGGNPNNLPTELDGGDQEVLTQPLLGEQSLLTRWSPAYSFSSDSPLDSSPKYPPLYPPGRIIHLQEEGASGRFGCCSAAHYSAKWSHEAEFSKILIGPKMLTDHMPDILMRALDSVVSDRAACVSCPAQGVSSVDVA
row,SMILES,inhibition
1,COc1ccc(OC)c(NC(=O)c2cccc(S(=O)(=O)N3CCN(C(C)=O)CC3)c2)c1,-0.51%
2,CCOC(=O)c1nn(-c2ccccc2F)c2nc(Nc3ccccc3)cc(=O)n12,0.18%
3,O=c1oc2ccc(C#CC3(O)CCCCC3)cc2cc1-n1cc(-c2ccsc2)nn1,0.49%
4,CCOC(=O)c1sc(/N=C/Nc2nc(C)c(C(=O)OCC)s2)nc1C,-0.89%
5,CCOCCCNC(=O)c1cc2c(=O)n3ccccc3nc2s1,1.17%
6,CC(=O)N1CCc2ccc(N)cc21,-0.55%
7,CC(=O)c1nn(-c2cccc(Br)c2)cc1C(=O)c1cccc2ccccc12,-10.7%
8,O=C1C(=O)N(CCN2CCOCC2)C(c2ccccn2)/C1=C(/O)c1ccc(Cl)cc1 (stereo not given),1.82%
9,Cc1ccc(S(=O)(=O)N2[C@@H](c3ccc(Br)cc3)C(C(=O)O)=C[C@H]2CC2CCCC2)cc1,7.5%
10,COc1ccc(-c2nc(N)sc2C2(O)C(=O)Nc3c(Br)cc(F)cc32)cc1OC (stereo not given),-0.83%
11,COc1ccc(S(=O)(=O)/N=C2\C=C(NS(=O)(=O)c3ccccc3)C(=O)c3ccccc32)cc1,19.7%
12,COc1ccc(/C=C/CN2CCN(Cc3ccc(C)cc3)C(CCO)C2)cc1 (stereo not given),-2.8%
13,Cc1cc(F)ccc1S(=O)(=O)Nc1ncnc2scc(-c3ccc(F)cc3)c12,11%
14,COCc1cc(C)n(CC(=O)NCC2CCCO2)c(=O)c1C#N (stereo not given),0.87%
15,CCC(Oc1ccccc1C)C(=O)Nc1ccc(S(=O)(=O)Nc2cc(C)on2)cc1 (stereo not given),2.56%
16,Cc1oc2cc([N+](=O)[O-])c(O)c([N+](=O)[O-])c2c1C(=O)c1ccc(Br)cc1,44% (active)
17,O=C(/C=C/c1ccc(Cl)cc1)NCCCn1ccnc1,-2.05%
18,OC(c1ccccc1)c1nccn1Cc1ccccc1 (stereo not given),0.02%
19,Cc1ccc(/C=N/NC(=O)COc2ccccc2-c2ccccc2)cc1,-8.44%
20,CS(=O)(=O)N1CCCC(C(=O)Nc2ccccc2C(F)(F)F)C1 (stereo not given),-1.81%
21,COC(=O)c1cccc(NS(C)(=O)=O)c1,-0.97%
22,CCOc1ccc(-n2cnc3c(=O)[nH]c(N)nc32)cc1,0.5%
23,CCCNC(=O)CCn1cc(-c2ccc(OC)cc2)nc1CCN,-2.88%
24,CC(C)c1ccc2c(c1)c(SC(C)(C)C)c(CC(C)(C)C(=O)O)n2Cc1ccc(Cl)cc1,1.23%
25,COc1ccccc1C(=O)NC(=O)COC(=O)C1CC1,3.34%
